CYP2C19 inhib: blockers of cytochrome P450 2C19 activity – biochemical, luminescence, ADME assay, primary screen | inhibition, % at 5 µM | CYP2C19 Supersomes, luciferin-H EGE luminescence, 30 min | actives 21% (n = 96,000) | P33261;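 active means CYP2C19 inhibition above a set limit at 5 µM in the primary screen, cut at about 50% in these data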;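 further: plate controls were negative control wells for no effect and 2.5 mM tranylcypromine positive control for full effect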
Target sequence (P33261 whole entry, looked up): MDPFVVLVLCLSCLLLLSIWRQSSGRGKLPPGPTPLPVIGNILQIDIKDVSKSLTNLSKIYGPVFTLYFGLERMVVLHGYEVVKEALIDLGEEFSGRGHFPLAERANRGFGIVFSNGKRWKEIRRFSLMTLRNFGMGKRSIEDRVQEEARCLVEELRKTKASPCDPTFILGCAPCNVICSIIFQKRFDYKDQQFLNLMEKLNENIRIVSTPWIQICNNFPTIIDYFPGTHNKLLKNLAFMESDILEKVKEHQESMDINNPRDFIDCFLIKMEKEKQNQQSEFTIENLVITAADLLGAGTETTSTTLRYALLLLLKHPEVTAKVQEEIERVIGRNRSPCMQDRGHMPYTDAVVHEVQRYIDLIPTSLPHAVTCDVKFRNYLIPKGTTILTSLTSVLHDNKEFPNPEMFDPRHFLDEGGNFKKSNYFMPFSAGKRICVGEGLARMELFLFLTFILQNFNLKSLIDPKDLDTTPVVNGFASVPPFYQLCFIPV
CYP2C19 activ: human CYP2C19 activators, primary screen, biochemical, luminescence. activation factor at 5 µM. 96,000 tested, under 10 active. AID 1025, 2008. recombinant CYP2C19, luciferin-H EGE luminescence; hits give high values; 0 = fully inhibited enzyme, 1 = untreated enzyme;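 active means activation factor of at least 2 at 5 µM in the primary screen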;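 further: 0 = wells with 2.5 mM tranylcypromine and 1 = vehicle-only wells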
CYP2C9 inhib: blockers of cytochrome P450 2C9 activity – biochemical, luminescence, ADME assay, primary screen; actives 20% (n = 96,000); CYP2C9 Supersomes, luciferin-H conversion; inhibition, % at 5 µM; P11712;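 active means blocking of liver enzyme CYP2C9 beyond about 50% at 5 µM, limit read from the data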
CYP2C9 act: human CYP2C9 activators, primary screen, biochemical, luminescence. Cytochrome P450 2C9 (Homo sapiens), P11712. activation factor at 5 µM. AID 1024, 2008. recombinant CYP2C9, luciferin-H conversion; hits give high values; factor 1 = untreated enzyme, 0 = blocked. actives 1.4% (n = 96,000);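 active means activation factor of 2 or more for CYP2C9 at a 5 µM dose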;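 further: 0 = sulfaphenazole-blocked wells and 1 = vehicle-only wells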
Measles CPE: compounds protecting cells from measles virus cytopathic effect, primary screen, measles RdRp inhibitor project, single point, MLSMR library, absorbance | Measles virus-infected cells, CPE protection | AID 841, 2007 | protection (pct of control), % at 4 µM | actives 1.5% (n = 140,000); in the data active means protection mostly above about 24%, no sharp cut-off; inactive means mostly below about 26%
* hit, by the source's call; x = no result given. Shown are actives, neighbours in structure and some others; about 22% of the full set was active somewhere.

SMILES	CYP2C19 inhib	CYP2C19 activ	CYP2C9 inhib	CYP2C9 act	Measles CPE
C/C(CC1(O)C(=O)Nc2ccccc21)=N\O (configuration not stated)	4	1	6	0.9	20
O=C(C(Cc1ccc(Cl)cc1)NS(=O)(=O)c1ccccc1)N1CC[C@@]2(O)CCCC[C@H]2C1 (some centres not stated)	70*	0.3	88*	0.1	4
CC(C)(C)c1csc(NC(=O)c2ccc(Cl)s2)n1	15	0.8	31	0.7	3
Cc1ccc(-c2noc(CCC(=O)NCCN3CCN(Cc4ccccc4)CC3)n2)cc1	51*	0.5	62*	0.4	15
COc1ccc(NS(=O)(=O)c2cccc(C(=O)O)c2)cc1	19	0.8	-20	1.2	10
CCN(CC)S(=O)(=O)c1ccc(OC)c(NC(=O)c2cc([N+](=O)[O-])ccc2Cl)c1	5	0.9	32	0.7	7
Cc1onc(-c2ccccc2Cl)c1C(=O)NCC(=O)O	-12	1.1	-27	1.3	3
Cc1ccc(-c2nnc(SCC(=O)Nc3ccccc3F)o2)cc1	24	0.8	37	0.6	9
CCOC(=O)C1=C(c2ccccc2)Nc2ncnn2C1c1cccc(OC)c1OC (configuration not stated)	44	0.6	40	0.6	5
COc1ccc(OC)c(C2C=C(c3ccc(C)c(C)c3)Nc3nnnn32)c1 (configuration not stated)	97*	0	96*	0	7
Cc1nc(-c2ccccc2)sc1C(=O)CSc1ccc(Br)cc1	13	0.9	85*	0.1	5
CC(=O)Nc1ccc(/C(C)=N/NS(=O)(=O)c2ccc(C)cc2)cc1	24	0.8	71*	0.3	7
O=C(NCCC1=CCCCC1)C1COc2ccccc2O1 (configuration not stated)	87*	0.1	58*	0.4	16
Cc1nn(C)c(C)c1S(=O)(=O)N1CCC(C(=O)Nc2ccc3c(c2)OCCO3)CC1	10	0.9	-92	1.9	4
O=C(CCC(=O)N(c1ccccc1)C(C(=O)NC1CCCC1)c1ccncc1)Nc1cccnc1 (configuration not stated)	70*	0.3	46	0.5	1
N#Cc1c(-n2ccnc2)cccc1-n1ccnc1	81*	0.2	94*	0.1	3
O=C(Cn1c(=O)c2c(ncn2Cc2ccccc2)n(Cc2ccccc2)c1=O)N1CCCC1	67*	0.3	49	0.5	17
CCCn1nnnc1SCC(=O)c1ccc(NC(C)=O)cc1	29	0.7	8	0.9	15
CCNS(=O)(=O)c1cc(S(C)(=O)=O)ccc1Cl	3	1	-69	1.7	10
COc1ccc(C(O)C(CN2CCOCC2)c2ccccc2)cc1 (configuration not stated)	15	0.8	3	1	10
S=C(NCc1ccc(Cl)cc1)Nc1ccccc1	x	x	x	x	4
Cc1ccc(S(=O)(=O)Nc2ccc(S(=O)(=O)NC(C)(C)C)cc2)cc1	48	0.5	87*	0.1	2
Clc1ccc(CSc2nnc(-c3ccc4c(c3)OCO4)o2)cc1	21	0.8	50*	0.5	5
CC(C)OC(=O)N(C)c1ccc(C(O)(C(F)(F)F)C(F)(F)F)cc1	85*	0.1	75*	0.2	46
COC(=O)C1=C(C)N(c2ccc(F)c(Cl)c2)C(=O)C1	41	0.6	52*	0.5	34
SMILES	CYP2C19 inhib	CYP2C19 activ	CYP2C9 inhib	CYP2C9 act	Measles CPE
COC(=O)c1ccc(NC(=O)C23CC4CC(C2)CC(n2cncn2)(C4)C3)cc1	x	x	x	x	4
Oc1ccc(-c2cccc(-c3ccc(O)cc3)n2)cc1	27	0.7	61*	0.4	2
Cc1cccc(NC(=O)Cn2c(C)c(C#N)c3ccccc32)c1C	87*	0.1	87*	0.1	6
CCOC(=O)C1=C(C)NC(=O)C(C#N)C1c1ccncc1 (configuration not stated)	5	1	50*	0.5	16
O=C(CCC(=O)c1cccs1)OCc1nnc(-c2ccccc2)o1	17	0.8	2	1	3
CON=C1CCN(c2ncc(C(F)(F)F)cc2Cl)CC1	-12	1.1	-5	1	4
Cc1ccc(-c2ccc(CCC(=O)O)n2Cc2ccco2)cc1	32	0.7	57*	0.4	5
Cc1ccccc1NC(=O)Nc1ccccc1C(=O)NCc1ccccc1	50	0.5	59*	0.4	11
CCc1c(C)nc2[nH]nc(NC(=O)C(F)(F)F)n2c1=O	3	1	10	0.9	51*
O=C(O)C1C2CCC(C2)C1C(=O)NCCCn1ccnc1 (configuration not stated)	79*	0.2	52*	0.5	22
COC(=O)c1[nH]c2cc(OC)c(OC)cc2c1NC(=O)c1cccc(OC)c1	6	0.9	59*	0.4	8
COc1ccc(NC(=O)C2CCCCN2CC(=O)OCc2ccccc2)cc1OC (configuration not stated)	67*	0.3	62*	0.4	2
CCOc1ccc(NS(=O)(=O)N(C)C)cc1	26	0.7	16	0.8	5
c1ccc(CCc2ccccc2-c2nc(-c3cccnc3)no2)cc1	18	0.8	-6	1.1	4
Cc1ccc2[nH]c3c(=O)n(CCN4CCOCC4)cnc3c2c1	8	0.9	-4	1	9
CCc1ccccc1NC(=O)COc1cccc2ccc(C)nc12	x	x	x	x	3
CCn1ncc(/C=N/NS(=O)(=O)c2ccc(Cl)cc2)c1C	67*	0.3	88*	0.1	13
Cc1cccc(OC2(c3ccccc3)OC(=O)c3ccccc32)c1C (configuration not stated)	44	0.6	83*	0.2	12
COc1ccc(N2CCN(C(=O)COc3ccccc3)CC2)cc1	5	0.9	9	0.9	16
COc1cc(CC(=O)OCC(=O)c2ccc3c(c2)OCCO3)cc(OC)c1OC	5	0.9	20	0.8	5
CCc1nnc(SCc2cn3c(C)cc(C)nc3n2)n1N	-20	1.2	-26	1.3	4
COc1cc(NC2c3ccccc3C(=O)N2Cc2ccc3c(c2)OCO3)cc(OC)c1OC (configuration not stated)	98*	0	64*	0.4	3
COc1cccc(CC(=O)Nn2c(C)nc3ccccc3c2=O)c1	40	0.6	87*	0.1	12
CCN1C(=O)/C(=C/c2cccs2)N(C)C1=S	67*	0.3	51*	0.5	1
CC(C)N(C)CCOC(=O)c1ccccc1Cl	x	x	x	x	15
COC(=O)c1ccc(COC(=O)c2ccc(CO)cc2)o1	x	x	x	x	10
CCOc1ccc(NC(=O)N2CCC(NC(=O)C(Cc3ccc(OC)c(OC)c3)NC(C)=O)CC2)cc1 (configuration not stated)	4	1	7	0.9	7
CC(=O)OC1CC(C)N(C(=O)c2ccccc2)c2ccc(C)cc21 (configuration not stated)	85*	0.1	11	0.9	4
Cc1nc(Cl)c(C#N)cc1-c1ccccc1	86*	0.1	20	0.8	1
